The structures appear in SMILES notation. Activity calls are given as the source filed them. The call rests on the fitted dose curve; in most records, active means well fitted curve in the direction sought with a large enough effect in the repeat runs; inconclusive means weak or mixed curves; inactive means flat fitted curve, though single readings scatter.

A short description of this experiment: qHTS assay to test for compound auto fluorescence at 535 nm (green) in HEK293 cell free culture (AID 720682). To be noted: cell-free medium, green autofluorescence 485/535 nm; series mostly up to 91.3 µM. The text has this: U.S. Tox21 Program National Center for Advancing Translational Sciences [NCATS] NIH Chemical Genomics Center [NCGC] U.S. Environmental Protection Agency [EPA] National Institutes of Environmental Health Sciences [NIEHS] National Toxicology Program [NTP] U.S. Food and Drug Administration [FDA] Tox21 Assay Overview: Compound auto fluorescence often interferes with screening of the compound library against various biological targets and signaling pathways. Some of these compounds may have fluorophoric properties. Such properties may interfere with the assay outputs resulting in false positives and/or negatives. To decrease such complications and ensure the compound activities are relevant in terms of biological response, the Tox21 10K compound library was screened for auto fluorescence. From the fluorophores used as reporter signals in our screening assays, the auto fluorescence equivalencies of compounds against three fluorophores have been evaluated: Triamterene, Fluorescein and Rose Bengal sodium for blue, green and red fluorescence, respectively. The fluorescence intensities were measured using Excitation/Emission wavelengths at 405/460nm, 485/535nm and 540/590nm for blue, green and red labels, respectively. This assay includes the green fluorescence data.
Tox21 Assay Protocol Summary: 5 uL of culture medium (DMEM containing 10% FBS) per well was dispensed into black wall/clear bottom 1536-well plates using a Multidrop Combi Dispenser (ThermoFisher Scientific, Waltham, MA). After 23 nL compound or DMSO vehicle was transferred into assay plate by a pintool work station (Kalypsys, San Diego, CA), fluorescence intensities in the assay plates were measured by an Envision (PerkinElmer, Shelton, CT) plate reader using three labels for measuring blue, green and red fluorescence at […] 460, 535 and 590nm respectively.
(In qHTS, concentration-response curves come from the screen itself.)
On to `C=COC(C)=O`, for which the result was inactive.
The result for `CCCCCCCCCC(=O)O[C@H]1CC[C@H]2[C@@H]3CCC4=CC(=O)CC[C@@H]4[C@H]3CC[C@]12C` reads “inactive”; that for `COC(=O)c1cncn1C(C)c1ccccc1` (stereo not given), “inactive”; that for `O=C(O)COc1ccc(Cl)cc1`, “inactive”.
In the case of `Cl/C=C\Cl`, the molecule was classed as inactive.
The result for `CCCCC(CC)COP(=O)(Oc1ccccc1)Oc1ccccc1` (stereo not given) reads “inactive”.
For the molecule `Nc1ccc(N=Nc2ccc(-c3ccc(N=Nc4c(S(=O)(=O)O)cc5cc(S(=O)(=O)O)c(N=Nc6ccccc6)c(O)c5c4N)cc3)cc2)c(N)c1`, the molecule was called inactive.
The result for `O=S1OC[C@@H]2[C@H](CO1)[C@]1(Cl)C(Cl)=C(Cl)[C@@]2(Cl)C1(Cl)Cl` (stereo not given in full) reads “inactive”.
Regarding `Cc1ccccc1CCl`, the molecule was called inactive.
The entry for `NNC(=O)c1cccnc1` is “inactive”; for `CNP(=O)(OC)Oc1ccc(C(C)(C)C)cc1Cl` (stereo not given) it is “inactive”.
Regarding `CCCN(CC1CC1)c1c([N+](=O)[O-])cc(C(F)(F)F)cc1[N+](=O)[O-]`, the outcome was inactive.
For the molecule `O=C(O)c1ccccc1C(=O)Nc1cccc2ccccc12`, the molecule was classed as inactive.
On to `C=CCCl`, for which the molecule was classed as inactive.
The entry for `CCOP(=S)(OCC)SCn1nnc2ccccc2c1=O` is “inactive”.
On to `O=[N+]([O-])C(Br)(CO)CO`, for which the result was inactive.
The entry for `Clc1cc(Cl)c(Cl)c(Cl)c1` is “inactive”.
For `COCCOCCO`, the molecule was called inactive.
Consider `O=C(Nc1ccccc1)Nc1ccnc(Cl)c1`, for which the result was inactive.
The entry for `CCCN(CCC)c1c([N+](=O)[O-])cc(S(C)(=O)=O)cc1[N+](=O)[O-]` is “inactive”.
For `CCCCN=C=O`, the result was inactive.
Turning to `C[C@@H]1CC[C@H]2[C@@H](C)C(=O)O[C@@H]3O[C@@]4(C)CC[C@@H]1[C@]32OO4`, the call was inactive.
On to `Clc1cc(C(Cl)(Cl)Cl)cnc1Cl`, for which the outcome was inactive.
With `CN1[C@@H]2CC[C@H]1CC(OC(=O)c1cc(Cl)cc(Cl)c1)C2` (stereo not given in full), the molecule was called inactive.
The result for `CO/C=C(/C(=O)OC)c1ccccc1COc1cccc(C(F)(F)F)n1` reads “inactive”.
With `Cc1c(F)c(F)c(COC(=O)C2C(/C=C(\Cl)C(F)(F)F)C2(C)C)c(F)c1F` (stereo not given), the molecule was called inactive.
As to `CC(C)N(C(=O)COc1nnc(C(F)(F)F)s1)c1ccc(F)cc1`, the molecule was classed as inactive.
Regarding `O=C1NCN(c2ccccc2)C12CCN(CCCOc1ccc(F)cc1)CC2`, the result was inactive.
With `CCOP(=O)(OCC)O/C(=C/Cl)c1ccc(Cl)cc1Cl`, the outcome was inactive.
Turning to `C=CC(=O)OCC(C)C`, the call was inactive.
The entry for `CC(=O)c1cc2c(cc1C)C(C)(C)C(C)CC2(C)C` (stereo not given) is “inactive”; for `C=C(C#N)CCC#N` it is “inactive”; for `COCC(C)N(C(=O)CCl)c1c(C)csc1C` (stereo not given) it is “inactive”.
For `CCn1cc[n+](C)c1`, the call was inactive.
The entry for `CCN(C)N=O` is “inactive”.
The result for `ClCC(Br)CBr` (stereo not given) reads “inactive”.
Turning to `CCBr`, the molecule was called inactive.
The entry for `CCCC(Cn1cncn1)c1ccc(Cl)cc1Cl` (stereo not given) is “inactive”.
The result for `O=NN1CCCCCC1` reads “inactive”.
The entry for `CC(C)N(CCC(C(N)=O)(c1ccccc1)c1ccccn1)C(C)C` (stereo not given) is “inactive”.

The values above are taken from PubChem BioAssay (Tox21).
